Shown are actives, neighbours in structure and some others; about 9% of the full set was active somewhere.
ALDH1A1 block: qHTS Assay for Inhibitors of Aldehyde Dehydrogenase 1 (ALDH1A1); Potency, µM (titrated, usually from 75.3 µM), hits mostly inhibitors; Purified ALDH1A1, NADH fluorescence, propionaldehyde substrate; AID 1030, 2008; 220,000 compounds, 7.3% hits; Aldehyde dehydrogenase 1A1 (Homo sapiens), P00352
Target sequence (P00352 whole entry, looked up): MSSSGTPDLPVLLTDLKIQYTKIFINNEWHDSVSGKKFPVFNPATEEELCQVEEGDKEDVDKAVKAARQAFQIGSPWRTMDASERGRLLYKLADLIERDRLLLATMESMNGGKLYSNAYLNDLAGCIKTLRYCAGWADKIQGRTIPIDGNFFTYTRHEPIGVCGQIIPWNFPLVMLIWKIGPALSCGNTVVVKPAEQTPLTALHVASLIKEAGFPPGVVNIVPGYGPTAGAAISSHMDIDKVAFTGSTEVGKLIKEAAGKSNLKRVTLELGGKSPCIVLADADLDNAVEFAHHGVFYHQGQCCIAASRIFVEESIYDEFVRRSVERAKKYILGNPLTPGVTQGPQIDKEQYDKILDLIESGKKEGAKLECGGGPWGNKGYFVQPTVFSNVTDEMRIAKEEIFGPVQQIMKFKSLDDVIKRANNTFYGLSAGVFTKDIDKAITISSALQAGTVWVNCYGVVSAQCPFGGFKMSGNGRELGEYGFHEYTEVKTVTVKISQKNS
HPGD inh: qHTS Assay for Inhibitors of HPGD (15-Hydroxyprostaglandin Dehydrogenase) | 15-hydroxyprostaglandin dehydrogenase [NAD(+)] (Homo sapiens), P15428 | purified HPGD, NADH fluorescence kinetic, PGE2 substrate | Potency, µM, usual class: inhibitors | 150,000 compounds, 4.3% hits | AID 894, 2007
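NADH formation kinetics: reaction with 30 uM PGE2 and 1 mM NAD+ (final), 20 nM enzyme, Tris-HCl pH 8 with Tween 20, after 15 min compound preincubation at room temperature. Fluorescence change, last versus first of five reads.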
IMPase inh: qHTS Assay for Identifying the Cell-Membrane Permeable IMPase Inhibitors; Inositol monophosphatase 1 (Rattus norvegicus), P97697; CHO-M1 cells, IP1 accumulation, HTRF TR-FRET ratio; inhibition (IP1 accumulation), % at 46.1 µM; 120,000 tested, under 10 active; active = well fitted curve in the direction sought with a large enough effect in the signal ratio, not every such curve was filed as active; inconclusive = small, poorly fitted or top-dose-only effect, or a change in a side signal; inactive = no such curve, though single readings can be large or run the other way; the % refers to the signal ratio;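 also: cells stimulated with carbachol in lithium chloride buffer; higher means more IMPase inhibition seen as more IP1 and lower FRET ratio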
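CHO-M1 cells (CHO stably expressing M1 receptor), compound up to 46 uM final, stimulated with carbachol (50 uM as added) in buffer with 50mM LiCl, pH 7.4, 30 min at 37C. Cytosolic IP1 read by TR-FRET; AC50 from Hill fits.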
Of the large screens only hits and unclear results are named; the others gave an inactive call. Unless noted, calls follow the shape of the dose curve; as a rule, active = well fitted inhibition curve with a large enough effect (not every such curve was filed as active); inconclusive = small, poorly fitted or top-dose-only effect, or another doubt; inactive = no such curve, though single readings can be large or run the other way.

CN(C)c1ccc(-c2nn3c(-c4ccc(Cl)cc4)nnc3s2)cc1	ALDH1A1 block inconclusive (no result: HPGD inh)
Cc1cccc(C)c1NC(=S)N/N=C1\CC2CC=CC12 (stereo not drawn)	ALDH1A1 block 11µM (no result: HPGD inh, IMPase inh)
CC1CN(S(=O)(=O)c2cccc(C(=O)Nc3ccc4c(c3)CCC4)c2)CC(C)O1 (stereo not drawn)	ALDH1A1 block inconclusive (no result: IMPase inh)
Cc1ccc(-n2ncc3c(NCc4ccccn4)ncnc32)c(C)c1	ALDH1A1 block inconclusive, HPGD inh 12.6µM
COc1ccc([N+](=O)[O-])cc1/C=N/NC(=O)CNC(=O)C(c1ccccc1)c1ccccc1	ALDH1A1 block inconclusive
COc1ccc(S(=O)(=O)NCCCCNS(=O)(=O)c2ccc(OC)cc2)cc1	ALDH1A1 block 1.3µM
Cc1cccc(NC(=O)c2ccc(COc3ccc4ccccc4c3)o2)n1	none (no result: HPGD inh, IMPase inh)
O=C(CCS(=O)(=O)c1ccc(Br)cc1)Nc1cc(F)ccc1F	ALDH1A1 block 22µM (no result: IMPase inh)
O=C(Nc1ccc2oc(=O)ccc2c1)c1ccc(-c2ccc(Cl)cc2)o1	ALDH1A1 block 8.91µM (no result: HPGD inh)
CCN(CC)CC(=O)Nc1ccc2c(c1)N(C(=O)CN(CC)CC)c1ccccc1CC2	none
COCCNC(=O)CSc1nc(-c2ccc(C)cc2)[nH]c1-c1ccc(OC)cc1	none (no result: ALDH1A1 block, HPGD inh)
O=C(O)c1ccc(NC(=O)c2cn(-c3ccccc3)nc2-c2ccccc2)cc1	none (no result: HPGD inh, IMPase inh)
CC(C)(C)NC(=O)CSc1nc(N)c(NC(=O)c2ccccc2F)c(=O)[nH]1	none (no result: HPGD inh, IMPase inh)
FC(F)(F)c1ccc(N=Cc2sc(N3CCOCC3)nc2-c2ccccc2)cc1	ALDH1A1 block inconclusive
O=C(CCNc1cccc(C(F)(F)F)c1)c1ccco1	ALDH1A1 block 2.5µM
CN(C)CCCN1C(=O)C(=O)/C(=C(/O)c2ccc(S(=O)(=O)N(C)C)cc2)C1c1ccncc1 (stereo not drawn)	ALDH1A1 block 25.1µM (no result: IMPase inh)
COCCn1nnnc1C(c1cccs1)N1CCN(c2ccccc2)CC1 (stereo not drawn)	none
C=C1C(=O)O[C@@H]2[C@@H]1CC/C(C)=C\CC[C@@]1(C)O[C@H]21	ALDH1A1 block 10µM
COC(=O)[C@@H]1C[C@@]2(O)[C@H](O)[C@H](O)[C@H](O)C[C@H]2N1Cc1ccc(N2CCN(C)CC2)cc1	ALDH1A1 block 22µM (no result: IMPase inh)
O=C(NC(=S)Nc1ccc(-c2ccc(CO)o2)cc1)c1cccs1	ALDH1A1 block 20µM (no result: HPGD inh, IMPase inh)
Cc1ccc(C(=O)/C=C/c2ccc(-c3ccc(C)cc3)o2)cc1	ALDH1A1 block 0.71µM, HPGD inh 7.1µM (no result: IMPase inh)
Cc1ccc[n+](CC(=O)Nc2ccc([N+](=O)[O-])cc2Cl)c1	ALDH1A1 block 16µM
CCOC(=O)c1c(NC(=O)CSc2nc3cccnc3n2C)sc(C(C)=O)c1C	none
CN(CCOC(=O)c1ccc2c(c1)OCCO2)Cc1ccccc1	none
CCC1(c2ccc(Cl)cc2)NC(=S)N(c2ccc(C)cc2)N1 (stereo not drawn)	ALDH1A1 block 28µM, HPGD inh inconclusive (no result: IMPase inh)
CCn1c(C)cc(/C=C2\NC(=O)N(CC(=O)Nc3ccc(F)cc3)C2=O)c1C	none (no result: HPGD inh, IMPase inh)
C1=C(c2ccc(-c3ccccc3)cc2)Nc2ncnn2C1c1ccco1 (stereo not drawn)	ALDH1A1 block inconclusive
N#Cc1ccc(OCC(=O)Nc2ccccc2NS(=O)(=O)c2cccs2)cc1	none (no result: IMPase inh)
COc1ccc(CNC(=O)Cn2cc3c(n2)CCCCC3)cc1	ALDH1A1 block 1.1µM
CCOC(=O)c1c(NC(=O)c2cc(-c3cccc(O)c3)on2)sc(C(C)=O)c1C	ALDH1A1 block inconclusive (no result: IMPase inh)
Cc1nnsc1C(=O)Nc1cc(Cl)ccc1Cl	IMPase inh inconclusive
CC(O)c1nc2ccccc2n1CC(=O)Nc1ccc(F)cc1Cl (stereo not drawn)	none (no result: HPGD inh, IMPase inh)
Cn1nnnc1SCC(=O)N1CCCc2ccccc21	none
CN1CCN(C(=O)CC2C(=O)NCCN2Cc2ccc(-c3ccccc3)cc2)CC1 (stereo not drawn)	none (no result: HPGD inh, IMPase inh)
Cc1ccc(C(C)C)c(OCCCn2c(=O)oc3ccc(C)cc32)c1	none (no result: ALDH1A1 block, HPGD inh)
C/C(=N\NC(=O)c1cccc(N/N=C(\C)c2cc(O)ccc2O)c1)c1cc(O)ccc1O	ALDH1A1 block 7.9µM (no result: HPGD inh, IMPase inh)
O=C(Cn1cc(F)c(=O)[nH]c1=O)NCCO	none (no result: HPGD inh, IMPase inh)
COc1cc(OC)cc(C(=O)NC(=S)NCCc2ccccc2)c1	ALDH1A1 block 1.1µM
CCN(CC(=O)Nc1cccc(Br)c1)Cc1nc2ccccc2c(=O)[nH]1	ALDH1A1 block inconclusive
COc1ccccc1NC(=O)CC1Nc2ccccc2NC1=O (stereo not drawn)	ALDH1A1 block 28µM, HPGD inh inconclusive
Cc1ccc(-n2nnnc2SCC(=O)NC2CCCc3ccccc32)c(C)c1 (stereo not drawn)	ALDH1A1 block inconclusive (no result: IMPase inh)
O=C(CCS(=O)(=O)c1cccc2nsnc12)N1CC(=O)N(CCc2ccccc2)C(=O)C1	ALDH1A1 block 22µM

Assay outcomes: PubChem BioAssay, National Center for Advancing Translational Sciences (NCATS)
